# IP6K1 inh: inhibitors of human IP6K1; activity change, % (series mostly up to about 58 µM); Q92551; 140,000 tested, 0.81% active; IP6K1 kinase, ADP-Glo luminescence, 2 h; hits give low values; AID 1645851; in the data active means activity change below about -25%
#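 ADP-Glo luminescence measures ADP made by human IP6K1 during a 2 h RT reaction with ATP/IP6 (mix at 1.3 mM/130 uM); top library doses 57.5 and 19.1 uM final.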
# SNCA expr inh: SNCA gene expression inhibition | 140,000 tested, 0.17% active | HEK-293 SNCA-luciferase knock-in, luminescence, 24 h | Potency, µM (highest dose often 57.2 µM), actives largely listed as inhibitors | AID 1671194; further: nearly all actives have a fitted effect of over 45% in size
# HEK293 viab: reduces viability of HEK-293 SNCA reporter cells. HEK-293-SNCA-luc viability, GF-AFC fluorescence, 24 h. Potency, µM (series often up to 57.1 µM), most hits filed as cytotoxic. 150,000 tested, 0.12% active. AID 1671193; further: nearly all actives have a fitted effect of over 30% in size
#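 HEK-293-SNCA-luc cells (1500/well) plated 24 h, then exposed 24 h to a dilution series; GF-AFC added 30 min at 37C, fluorescence 405/540 nm; normalised to medium-only and DMSO wells, Hill fit.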
# KDM5B inh: blocks human KDM5B histone demethylase activity; Q9UGL1; KDM5B demethylase, FDH-coupled NADH fluorescence (FDH is formaldehyde dehydrogenase); Potency, µM (top dose mostly 57.7 µM), usual class: inhibitors; 220,000 tested, 2.6% active; further: nearly all actives have a fitted effect of over 70% in size
#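 qHTS format, multiple compound concentrations. Buffer 50 mM HEPES pH 7.5/0.01% Tween-20; 200 nM KDM5BΔAP final; 10 min compound preincubation; substrate-mix levels 12.5 µM peptide, 25 µM α-KG, 0.25 mM NAD⁺; 30 min RT; ΔRFU.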
# Numbers stand for hits; . = inactive; ? = inconclusive; / = no result shown; [ ] = dose if it differs, or a comment. Rows were chosen to be rich in hits. Some 2.9% of all compounds tested hit in one or more screens of this group. Unless noted, the call rests on the fitted dose curve; in most records, active means well fitted curve in the direction sought with a large enough effect; inconclusive means small, poorly fitted or top-dose-only effect, or another doubt; inactive means no such curve, though single readings can be large; an effect the other way counts as inactive or inconclusive.
SMILES,IP6K1 inh,SNCA expr inh,HEK293 viab,KDM5B inh
CCCc1nc(C(=O)NCc2nc(C)cc(C(F)(F)F)n2)cs1,.,.,.,.
CCOC(=O)c1ccc(N2CCN(CCC3c4cccnc4C(=O)N3c3c(C)cccc3C)CC2)cc1 (stereo not drawn),.,.,.,/
C#CCN(C)C[C@@H]1C=C(C)[C@H](Cc2nnc(-c3ccccc3F)o2)C[C@H]1C(C)C,.,.,.,35µM
COc1ccc(C(=O)NC2CCN(c3nc4ncccc4o3)CC2)cc1,.,.,?,22µM
Cc1noc(C)c1-c1cc2c(cc(C)n2C)c(-c2cccnc2)n1,.,.,.,35µM
Cc1cccc(-c2noc([C@@H]3Cc4nc[nH]c4CN3C(=O)NC(C)C)n2)c1,.,.,.,8.9µM
COCc1cc(NCCCNc2cccnc2)ncn1,.,.,.,14µM
COCC(=O)Nc1ccc(-c2c(CC(C)C)nn(-c3ccccc3)c2OC(C)=O)cc1,.,.,.,.
CC(C)(CC(=O)O)CC(=O)N[C@H]1C[C@H]2C(=O)Nc3ccc(/C=C/c4ccccc4)cc3C(=O)N2C1,.,.,.,28µM
O=C(NCC1CCCO1)c1nnn2cc(-c3ccccc3)[nH]c(=O)c12 (stereo not drawn),.,.,.,?
COc1ccc(S(=O)(=O)N2CCC(n3cnnc3-c3ccccc3)CC2)cc1OC,.,.,.,/
O=C(Cn1ccn2nc(-c3ccccc3)c(CO)c2c1=O)Nc1cccc(F)c1,.,.,.,18µM
COc1cccc(CC(=O)NCc2nnc3c(-c4nc(C)no4)cccn23)c1,.,.,.,18µM
COc1ccc(-c2cnc3[nH]cc(CC(=O)NCc4cnccn4)c3c2)cc1,.,.,.,.
CCCCN(Cc1ccccc1)S(=O)(=O)c1cc(Br)cc2c1N(C(=O)C1CC1)CC2,.,.,.,.
CO[C@H]1[C@H](NC(=O)c2cc3ccccc3[nH]2)c2ccccc2C12CCNCC2,.,.,.,22µM
O=C(Nc1cccc(C(F)(F)F)c1)c1nc2c(o1)CCN(Cc1cnc[nH]1)CC2,.,.,.,.
C=CCn1c(=O)c2cnc(Nc3ccc(N4CCN(C)CC4)cc3)nc2n1-c1cccc(C(C)(C)O)n1,.,0.48µM,?,/
CCOC(=O)c1ccc(N2C(=O)c3n[nH]c(-c4cccs4)c3C2c2ccc(C)cc2)cc1 (stereo not drawn),.,.,.,.
C[C@]1(CO)[C@H]2Cc3sc(NC(=O)c4c(F)cccc4F)nc3[C@@H](CC(=O)O)[C@]2(C)CC[C@H]1O,.,?,.,.
S=C(Nc1ccn(C23CC4CC(CC(C4)C2)C3)n1)NC1CCCC1,/,/,/,.
COc1ccccc1-c1ccnc(-c2nnc(C)n2CCN2CCOCC2)c1,.,.,.,40µM
Cc1cc(-c2cc3c(cn2)N(C)CCN(C)C3)ccn1,.,.,.,32µM
O=C1NCc2ccccc2CC12CCCN(Cc1ccnc3ccccc13)C2 (stereo not drawn),.,.,.,?
COc1cccc(N2C(=O)NC(=NC3CCCC3)C23CCCN(CC2CC2)C3)c1 (stereo not drawn),.,.,.,.
SMILES,IP6K1 inh,SNCA expr inh,HEK293 viab,KDM5B inh
COCCn1cnc2ccc(-c3cccc(C)c3)nc2c1=O,.,.,.,40µM
COCCN1CCOc2nc(-c3ccc(F)c(Cl)c3)ncc2C1=O,.,.,.,.
O=C(c1noc(-c2ccc(F)cc2)n1)N1CCN(c2ccccc2F)CC1,.,?,.,32µM
COc1cc(/C=C/c2nc3c(ccc4ccccc43)s2)cc(OC)c1OC,/,/,/,.
CC(Oc1ccc(F)cc1)C(=O)Nc1ccc(N2CCN(C)CC2)nc1 (stereo not drawn),/,/,/,.
OCC1CN(c2ncccn2)CC12CCN(Cc1cc(Cl)ccc1F)CC2 (stereo not drawn),.,.,.,25µM
Cc1noc(C)c1-c1cc(-c2ccccc2O)cn2cncc12,.,.,.,.
O=C(NCCCn1ccnc1)c1ccc(-c2ccccc2)cc1,/,/,/,.
CC1=C[C@@H](CN(C)CCO)[C@H](C(C)C)C[C@H]1Cc1nnc(-c2ccccc2F)o1,.,.,?,.
CC(=O)Nc1ccc2nnc(-c3ccc(C(=O)N4CCCCCC4)cc3)n2c1,.,.,.,14µM
CCC(Cn1ccnc1)NC(=O)c1cccc(NCc2ccc(F)cc2)c1 (stereo not drawn),.,.,.,20µM
Cc1ccc2c(C(=O)NCCc3cccnc3)cc(NC(=O)C(C)C)cc2n1,.,.,.,20µM
C#CCNC(=O)C[C@@H]1c2nc(NC(=O)C(C)(C)C)sc2C[C@@H]2[C@](C)(CO)[C@H](O)CC[C@]21C,.,.,.,.
COc1cc(F)ccc1-c1nc(-c2c(C)noc2C)cc2[nH]c(C)cc12,.,.,.,35µM
COc1ccc(C(=O)Nc2nc3c(s2)C[C@@H]2[C@](C)(CO)[C@H](O)CC[C@@]2(C)[C@@H]3CC(=O)N2CCC(C)CC2)cc1,.,.,?,28µM
CC(=O)N1CCOc2ccc(CCC(=O)NC(C)Cn3ccc(C)n3)cc2C1 (stereo not drawn),.,20µM,.[12.5 µM],.
CCn1c(=O)c2ccccc2n(CC(=O)Nc2cccc3cccnc23)c1=O,/,/,/,.
O=C(Nc1ccc2nnc(-c3ccc(C(=O)N4CCSCC4)cc3)n2c1)C1CCC1,.,.,.,28µM
CC(=O)Nc1cccc(C(=O)N2CCC(n3cc(-c4nc(-c5ccccc5)no4)nn3)C2)c1 (stereo not drawn),.,.,.,.
Cc1cc(NC(=O)C(C)OC(=O)c2ccc3c(c2)NC(=O)CS3)no1 (stereo not drawn),/,/,/,.
O=C(Nc1cccc(C(F)(F)F)c1)c1nc2c(o1)CCN(Cc1ccccc1)CC2,.,.,.,22µM
c1ccc(-c2ccnc(NCC(c3ccncc3)N3CCOCC3)n2)nc1 (stereo not drawn),.,.,.,.
Cc1cn2nc(C(=O)NC(C)c3ccccc3)cc2c(N2CCSCC2)n1 (stereo not drawn),.,.,.,?
COc1ncccc1-c1cnc2[nH]cc(CC(=O)NC(C)C)c2c1,.,.,.,32µM
Cc1c(CCC(=O)Nc2cccc(F)c2)c(=O)oc2cc(O)ccc12,/,/,/,.
CC(=O)N1CCCC(C(=O)NCCc2csc(-c3ccncc3)n2)C1 (stereo not drawn),.,.,.,22µM
COc1cccc(-c2cc(-c3c(C)noc3C)c3cncn3c2)c1,.,.,.,?
CN(Cc1ccco1)C(=O)c1cccc(S(=O)(=O)N2CCCCC2)c1,/,/,/,.
Cc1cccc(C)c1NC(=O)c1ccc2ncsc2c1,/,/,/,.
CN1CCN(CCNC(=O)c2ccc(-c3ccc(N4CCCCCC4)nc3)cc2)CC1,.,.,.,22µM

# Screening results (PubChem)
